# Assay results as given in PubChem BioAssay (NCATS).
# Records with an inconclusive call do not appear. Where a call stands in place of a potency, no number is given. A number with no mark means an inactive call. Calls of active or inactive are those of the source. Unless noted, calls follow the shape of the full dose curve.
# Tests used:
# [1] = qHTS for Inhibitors of the Functional Ribonucleoprotein Complex (vRNP) of Lassa (LASV) Arenavirus: LASV Primary Screen - GLuc reporter signal (AID 1347082; calls by dose curve; tested in HEK293 reporter line; also: nearly all actives have a fitted effect of over 60% in size; as to activity change, negative = inhibition: series mostly up to about 57 µM)
# [2] = qHTS for Inhibitors of the Functional Ribonucleoprotein Complex (vRNP) of Lassa (LASV) Arenavirus: Viability assay - alamar blue signal for LASV Primary Screen (AID 1347083; calls by dose curve; tested in HEK293 reporter line; also: nearly all actives have a fitted effect of over 80% in size; as to activity change, negative = reduced viability: series mostly up to about 57 µM)
# [3] = qHTS for Inhibitors of the Functional Ribonucleoprotein Complex (vRNP) of Lymphocytic Choriomeningitis Arenaviruses (LCMV): Viability assay - alamar blue signal for LCMV Primary Screen (AID 1347085; calls by dose curve; tested in HEK293 reporter line; also: nearly all actives have a fitted effect of over 80% in size; as to activity change, negative = lower viability: series mostly up to about 57 µM)
# [4] = biological target: Nucleoprotein (Lymphocytic choriomeningitis virus (strain Armstrong)) (UniProt P09992); test: qHTS for Inhibitors of the Functional Ribonucleoprotein Complex (vRNP) of Lymphocytic Choriomeningitis Arenaviruses (LCMV): LCMV Primary Screen - GLuc reporter signal (AID 1347086); also: nearly all actives have a fitted effect of over 70% in size; as to activity change, negative = inhibition: series mostly up to about 57 µM
# Nucleoprotein (Lymphocytic choriomeningitis virus (strain Armstrong)), sequence (P09992 whole entry, looked up): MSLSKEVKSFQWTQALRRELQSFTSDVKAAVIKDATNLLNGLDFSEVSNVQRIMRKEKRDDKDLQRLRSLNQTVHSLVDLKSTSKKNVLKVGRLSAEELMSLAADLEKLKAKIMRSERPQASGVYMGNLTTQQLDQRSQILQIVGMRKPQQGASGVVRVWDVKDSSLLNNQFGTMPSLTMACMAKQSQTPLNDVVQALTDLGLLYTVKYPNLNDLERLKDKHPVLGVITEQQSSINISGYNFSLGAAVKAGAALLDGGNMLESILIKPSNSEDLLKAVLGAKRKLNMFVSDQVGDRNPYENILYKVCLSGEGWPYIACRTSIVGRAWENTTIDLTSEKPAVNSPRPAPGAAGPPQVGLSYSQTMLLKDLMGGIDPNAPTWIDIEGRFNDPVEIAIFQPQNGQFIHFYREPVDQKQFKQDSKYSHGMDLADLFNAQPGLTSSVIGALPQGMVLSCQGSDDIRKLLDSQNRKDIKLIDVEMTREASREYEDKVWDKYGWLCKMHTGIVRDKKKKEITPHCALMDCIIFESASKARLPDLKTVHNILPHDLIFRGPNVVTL
# Potency is read from the fitted curve at half-maximal effect.
Compound,Potency [1],Potency [2],Potency [3],Potency [4],"activity change, negative = inhibition [1]","activity change, negative = reduced viability [2]","activity change, negative = lower viability [3]","activity change, negative = inhibition [4]"
CCCNC(C)C(=O)Nc1ccccc1C (stereo unspecified),inactive,inactive,inactive,inactive,–,–,–,–
Nc1ccc(S(N)(=O)=O)cc1,inactive,inactive,inactive,inactive,–,–,–,–
CC(=O)Oc1cc(C(C)C)c(OCCN(C)C)cc1C,inactive,inactive,inactive,inactive,–,–,–,–
CCCCCCn1c(=O)c2c(ncn2C)n(C)c1=O,inactive,inactive,inactive,inactive,–,–,–,–
CCn1cc(C(=O)O)c(=O)c2cnc(N3CCCC3)nc21,–,–,–,–,2.17% [at 11.5 µM],9.34% [at 11.5 µM],6.9% [at 11.5 µM],14.6% [at 11.5 µM]
CCN1CC(CCN2CCOCC2)C(c2ccccc2)(c2ccccc2)C1=O (stereo unspecified),inactive,inactive,inactive,inactive,–,–,–,–
O=[N+]([O-])c1cncn1CCN1CCOCC1,inactive,inactive,inactive,inactive,–,–,–,–
CC(CC(C#N)(c1ccccc1)C(C)C)N(C)C (stereo unspecified),inactive,inactive,inactive,inactive,–,–,–,–
OC[C@H]1O[C@@H](n2cnc3c2NC=NC[C@H]3O)C[C@@H]1O,inactive,inactive,inactive,inactive,–,–,–,–
C[C@@H]1O[C@@H](O[C@H]2CC[C@@]3(C)[C@H](CC[C@@H]4[C@H]3C[C@@H](O)[C@]3(C)[C@@H](C5=CC(=O)OC5)CC[C@]43O)C2)C[C@H](O)[C@@H]1O[C@H]1C[C@H](O)[C@H](O[C@H]2C[C@H](O)[C@@H](O)[C@@H](C)O2)[C@H](C)O1 (stereo in doubt),559 nM (active),352 nM (active),396 nM (active),444 nM (active),–,–,–,–
COc1ccc2[nH]cc(CCNC(C)=O)c2c1,inactive,inactive,inactive,inactive,–,–,–,–
C1COC(NC(C2CC2)C2CC2)=N1,inactive,inactive,inactive,inactive,–,–,–,–
O=C1c2ccccc2C(=O)c2c1ccc(O)c2O,inactive,inactive,inactive,inactive,–,–,–,–
O=C(CCBr)N1CCN(C(=O)CCBr)CC1,inactive,inactive,inactive,inactive,–,–,–,–
C[N+]1(C)[C@@H]2CC(OC(=O)[C@H](CO)c3ccccc3)C[C@H]1[C@@H]1O[C@@H]12 (stereo partly specified),inactive,inactive,inactive,inactive,–,–,–,–
Nc1ncnc2nc[nH]c12,inactive,inactive,inactive,inactive,–,–,–,–
CC1(C)O[C@H]2CC(=O)OC[C@]23[C@H]2CC[C@@]4(C)[C@H](c5ccoc5)OC(=O)[C@H]5O[C@]54[C@]2(C)C(=O)C[C@@H]13,inactive,inactive,inactive,inactive,–,–,–,–
CO/N=C(/C(=O)N[C@@H]1C(=O)N2C(C(=O)OCOC(=O)C(C)(C)C)=C(C)CS[C@H]12)c1csc(N)n1,inactive,inactive,inactive,inactive,–,–,–,–
Cc1cn([C@@H]2O[C@H](CO)[C@@H](O)[C@H]2F)c(=O)[nH]c1=O,inactive,inactive,inactive,inactive,–,–,–,–
CN1C[C@@H]2C[C@H]1CN2c1cc2c(cc1F)c(=O)c(C(=O)O)cn2C1CC1,inactive,inactive,inactive,inactive,–,–,–,–
CCS(=O)(=O)CCn1c([N+](=O)[O-])cnc1C,inactive,inactive,inactive,inactive,–,–,–,–
O=C(O)c1cc(=O)[nH]c(=O)[nH]1,inactive,inactive,inactive,inactive,–,–,–,–
O=c1cc(O)c(Cl)c[nH]1,inactive,inactive,inactive,inactive,–,–,–,–
Cc1ccsc1/C=C/C1=NCCCN1C,inactive,inactive,inactive,inactive,–,–,–,–
CCN(CC)C(C)CN1c2ccccc2Sc2ccccc21 (stereo unspecified),inactive,inactive,inactive,inactive,–,–,–,–

Compound,Potency [1],Potency [2],Potency [3],Potency [4],"activity change, negative = inhibition [1]","activity change, negative = reduced viability [2]","activity change, negative = lower viability [3]","activity change, negative = inhibition [4]"
COC(=O)C1=C(C)NC(C)=C(C(=O)OCCc2ccc(N3CCN(C(c4ccccc4)c4ccccc4)CC3)cc2)C1c1cccc([N+](=O)[O-])c1 (stereo unspecified),inactive,inactive,inactive,inactive,–,–,–,–
O=C(O)c1cc(=O)c2c(OCC(O)COc3cccc4oc(C(=O)O)cc(=O)c34)cccc2o1,inactive,inactive,inactive,inactive,–,–,–,–
COc1ccccc1N1CCN(CCCCNC(=O)c2ccc(-c3ccc(C(C)=O)cc3)cc2)CC1,inactive,inactive,inactive,inactive,–,–,–,–
NS(=O)(=O)c1cc(C(=O)O)cc(N2CCCC2)c1Oc1ccccc1,inactive,inactive,inactive,inactive,–,–,–,–
CC1(C)OC[C@@H]2O[C@@]3(C(=O)O)OC(C)(C)O[C@H]3[C@@H]2O1,inactive,inactive,inactive,inactive,–,–,–,–
CC(C)NNC(=O)c1ccncc1,inactive,inactive,inactive,inactive,–,–,–,–
CN1CCN(c2c(F)cc3c(=O)c(C(=O)O)cn4c3c2SCC4)CC1,inactive,inactive,inactive,inactive,–,–,–,–
CC(=O)N(c1onc(C)c1C)S(=O)(=O)c1ccc(N)cc1,inactive,inactive,inactive,inactive,–,–,–,–
CCCCCCCCCCCCCCCC(=O)NCCO,inactive,inactive,inactive,inactive,–,–,–,–
CC(=O)CC(c1ccccc1)c1c(O)c2ccccc2oc1=O (stereo unspecified),inactive,inactive,inactive,inactive,–,–,–,–
Cc1onc(-c2c(Cl)cccc2Cl)c1C(=O)Cl,inactive,inactive,inactive,inactive,–,–,–,–
CC(=O)c1cc2ccccc2s1,inactive,inactive,inactive,inactive,–,–,–,–
CNCC(O)c1ccc(O)c(O)c1 (stereo unspecified),inactive,inactive,inactive,inactive,–,–,–,–
O=C(O)COc1nn(Cc2ccccc2)c2ccccc12,inactive,inactive,inactive,inactive,–,–,–,–
NC(=O)NS(=O)(=O)c1ccc(Cl)cc1,inactive,inactive,inactive,inactive,–,–,–,–
CCOc1nc2cccc(C(=O)O)c2n1Cc1ccc(-c2ccccc2-c2nn[nH]n2)cc1,inactive,inactive,inactive,inactive,–,–,–,–
CC(COc1ccccc1)NN (stereo unspecified),inactive,inactive,inactive,inactive,–,–,–,–
CC(=O)NCc1c(I)c(NC(C)=O)c(I)c(C(=O)O)c1I,inactive,inactive,inactive,inactive,–,–,–,–
COCCOCC(OC)OC,inactive,inactive,inactive,inactive,–,–,–,–
C[C@H]1C[C@H](O)c2ccsc2S1(=O)=O,inactive,inactive,inactive,inactive,–,–,–,–
NC(=O)NC(=O)Cc1ccccc1,inactive,inactive,inactive,inactive,–,–,–,–
CCCc1c2oc(C(=O)O)cc(=O)c2cc2c(=O)cc(C(=O)O)n(CC)c12,inactive,inactive,inactive,inactive,–,–,–,–
Cc1ccc(-c2ncc(Cl)cc2-c2ccc(S(C)(=O)=O)cc2)cn1,inactive,inactive,inactive,inactive,–,–,–,–
Cc1ccc2ccc(Cl)cc2n1,inactive,inactive,inactive,inactive,–,–,–,–
OC1(c2ccccc2)CCNCC1,inactive,inactive,inactive,inactive,–,–,–,–

Compound,Potency [1],Potency [2],Potency [3],Potency [4],"activity change, negative = inhibition [1]","activity change, negative = reduced viability [2]","activity change, negative = lower viability [3]","activity change, negative = inhibition [4]"
C[C@]12C=CC(=O)C=C1CC[C@@H]1[C@@H]2C(=O)C[C@@]2(C)[C@H]1CC[C@]2(O)C(=O)CO,inactive,inactive,inactive,inactive,–,–,–,–
O=c1[nH]c(=O)n([C@H]2O[C@H](CO)[C@@H](O)[C@@H]2O)cc1/C=C\Br,inactive,inactive,inactive,inactive,–,–,–,–
CCCCCCCCCCCCCCCC(=O)OC(C)C,inactive,inactive,inactive,inactive,–,–,–,–
Nc1ncnc(Nc2ccccc2)n1,inactive,inactive,inactive,inactive,–,–,–,–
COc1ccc(C2CNC(=O)C2)cc1OC1CCCC1 (stereo unspecified),inactive,inactive,inactive,inactive,–,–,–,–
C/C(=C(\CCO)SS/C(CCO)=C(\C)N(C=O)Cc1cnc(C)nc1N)N(C=O)Cc1cnc(C)nc1N,inactive,inactive,inactive,inactive,–,–,–,–
CCN(CC)S(=O)(=O)c1ccc(C(=O)O)cc1,inactive,inactive,inactive,inactive,–,–,–,–
O=S(=O)(O)c1ccc2nc(-c3ccccc3)[nH]c2c1,inactive,inactive,inactive,inactive,–,–,–,–
CCN1CCN(C(=O)N[C@@H](C(=O)N[C@@H]2C(=O)N3[C@@H]2SC(C)(C)[C@H]3C(=O)O)c2ccccc2)C(=O)C1=O,inactive,inactive,inactive,inactive,–,–,–,–
Nc1cc(=O)[nH]c(N)n1,inactive,inactive,inactive,inactive,–,–,–,–
CCC1=C(C)CN(C(=O)NCCc2ccc(S(=O)(=O)NC(=O)NC3CCC(C)CC3)cc2)C1=O (stereo unspecified),inactive,inactive,inactive,inactive,–,–,–,–
CN(C)[C@@H]1C(=O)C(C(N)=O)=C(O)[C@@]2(O)C(=O)C3=C(O)c4c(O)cccc4C[C@H]3C[C@@H]12,inactive,inactive,inactive,inactive,–,–,–,–
CC(=O)OC(C)C[N+](C)(C)C (stereo unspecified),inactive,inactive,inactive,inactive,–,–,–,–
O=C(O)Cn1c(=O)n(Cc2ccc(Br)cc2F)c(=O)c2ccc(Cl)cc21,inactive,inactive,inactive,inactive,–,–,–,–
COC(=O)c1cccnc1,inactive,inactive,inactive,inactive,–,–,–,–
CC(=O)OC[C@H]1O[C@@H](OC(C)=O)[C@H](OC(C)=O)[C@@H]1OC(C)=O,inactive,inactive,inactive,inactive,–,–,–,–
Clc1ccc2nsnc2c1NC1=NCCN1,inactive,inactive,inactive,inactive,–,–,–,–
CO[C@@]1(NC(=O)CSCC#N)C(=O)N2C(C(=O)O)=C(CSc3nnnn3C)CS[C@@H]21,inactive,inactive,inactive,inactive,–,–,–,–
Nc1nc(N)c(-c2ccccc2)s1,inactive,inactive,inactive,inactive,–,–,–,–
NS(=O)(=O)c1cc(C(=O)NN2C[C@H]3[C@H]4CCC(C4)[C@H]3C2)ccc1Cl,inactive,inactive,inactive,inactive,–,–,–,–
Cc1cc2c(cc1S(N)(=O)=O)S(=O)(=O)CCC2,inactive,inactive,inactive,inactive,–,–,–,–
CC1CC(OC(=O)c2ccccc2O)CC(C)(C)C1 (stereo unspecified),inactive,inactive,inactive,inactive,–,–,–,–
O=C(OCCN1CCOCC1)c1cccnc1Nc1cccc(C(F)(F)F)c1,inactive,inactive,inactive,inactive,–,–,–,–
CNCCCC12CCC(c3ccccc31)c1ccccc12,inactive,inactive,inactive,inactive,–,–,–,–
